In PubChem BioAssay (NCI) one finds growth data, which are given here for 15 compounds.

About 83,000 compounds went through this panel and 20% of them were active in at least one assay; those are over-represented in the sample as a whole.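 A percent growth of 40 corresponds to 60% growth inhibition; 0 means no net growth; -100 means all cells died. Active threshold: below 10.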 A number with no mark means an inactive call. The source made the active and inactive calls.

What all share (assay): NCI-60 one-dose screen, 48 h (100 = growth as untreated, 0 = no growth, -100 = all killed)
Common to all, as to settings: 10 µM unless noted

For test [1], the system named is NCI-H23 lung.
Test [2] deals with NCI-H226 lung.
Test [3] relates to NCI-H322M lung.
In test [4] the test system is HOP-62 NSCLC.
The subject of test [5] is NCI-H460 lung.
For test [6], the system named is HOP-92 NSCLC.
Test [7] has as its system NCI-H522 lung.
The subject of test [8] is A549/ATCC NSCLC.
Test [9] relates to 786-0 renal.
Test [10] concerns COLO 205 colon.

For the compound `Cn1c2ccccc2c2nnc(NCCCCO)nc21`, the growth in [1] is 84.3%; in [2], 83.9%; in [3], 99.3%; in test [4], 81.6%; in test [5] it was 100%; in [6], 84.1%. Moreover, the growth in [7] was 95.3%; in test [8], 92.6%; in [9] it was 98.8%; in test [10] it was 103%.

As to `Cc1cc2nc(C)c(C)nc2cc1C`, the growth in test [1] was 93.7%; in [2], 84%; in test [3], 118%; in test [4], 92.5%; in test [5], 101%; in test [6], 63.8%. The growth is 95.6% in test [7], 101% in test [8], 103% in test [9] and 98.7% in [10].

As for `C=CCc1cc(OC)c(O)c(OC)c1`, the growth in test [1] is 105%; in [2] it was 93.8%; in test [3], 124%; in test [4], 97.4%; in [5], 108%; in test [6] it was 105%. For the same compound, the growth is 92.2% in [7], 83.9% in test [8], 102% in test [9] and 105% in [10].

Consider `CC(CC(CCC(=O)O)(c1ccccc1)c1ccccc1)N(C)C` (centres undefined), for which the growth in [1] was 98.8%; in test [2] it was 95.3%; in test [3] it was 95.9%; in test [4], 96.6%; in [5] it was 107%; in test [6] it was 102%. The growth was 105% in test [7], 89.8% in test [8], 98.5% in test [9] and 104% in test [10].

Consider `S=c1nc2[nH]c3ccccc3c2n[nH]1`, for which the growth is 96.3% in [1]; 83.1% in test [2]; 98.9% in [3]; -1.58% (active) in [4]; 99.5% in test [5]; 55.7% in test [6]. The growth was 108% in test [7], 104% in [8], 109% in test [9] and 108% in test [10].

Take `CC(=O)Nc1ncc(S(=O)(=O)c2ccc([N+](=O)[O-])cc2)s1`: the growth in test [1] was 117%; in test [2], 105%; in [3], 113%; in [4] it was 93.2%; in test [5], 113%; in test [6], 110%. Further, the growth in test [7] is 94.3%; in test [8] it was 103%; in test [9], 98%; in [10] it was 106%.

On to `Clc1ccc(/C=C/c2ccccn2)cc1`, for which the growth in test [1] is 91.2%; in [2] it was 101%; in [3], 107%; in [4], 94.7%; in test [5], 104%; in test [6], 56.3%. In addition, the growth was 87.1% in test [7], 92.2% in [8], 98.1% in [9] and 105% in test [10].

Turning to `Cc1ccc(N2C(=O)c3cccc4c(N)c(S(=O)(=O)O)cc(c34)C2=O)cc1`, the growth in test [1] was 95.7%; in test [2] it was 89.7%; in test [3], 114%; in [4], 107%; in test [5], 104%; in [6], 86.1%. Also, the growth in [7] is 84.5%; in test [8] it was 104%; in test [9], 104%; in [10], 109%.

Consider `S=C=Nc1ccc2ccccc2c1`, for which the growth in [1] was 96.9%; in [2] it was 101%; in [3], 109%; in [4], 98.3%; in test [5] it was 105%; in [6], 79%. Also, the growth was 97.3% in test [7], 100% in [8] and 111% in test [10].

For `O=C(O)Cc1ccc(Cl)cc1`, the growth is 114% in test [1]; 96% in [2]; 108% in test [3]; 86.9% in test [4]; 107% in test [5]; 38.8% in test [6]. The growth in test [7] was 101%; in test [8] it was 120%; in [9], 93.7%; in test [10] it was 107%.

Turning to `CC12CCC3c4ccc(O)cc4CCC3C1CCC2=O` (centres undefined), the growth in [1] is 104%; in [2], 97%; in test [3] it was 113%; in test [4], 98.1%; in test [5] it was 105%; in [6] it was 104%. Besides, the growth in test [7] was 70%; in [8] it was 92.3%; in [9], 94.5%; in [10], 103%.

In the case of `COC1OC(C(O)C(O)CO)C(O)C(O)C1O` (centres undefined), the growth in [1] was 106%; in test [2] it was 93.4%; in test [3] it was 98.1%; in [4], 88.5%; in test [5] it was 106%; in test [6], 101%. Moreover, the growth in [7] was 111%; in [8] it was 97.3%; in test [10], 111%.

Regarding `NS(=O)(=O)c1cc(=O)[nH]c(=O)[nH]1`, the growth was 114% in test [1]; 109% in test [2]; 93.7% in [3]; 107% in [4]; 111% in test [5]; 172% in test [6]. Further, the values for the growth in [8] and in test [9] were 115% and 105%, respectively.

In the case of `Nc1ccccc1SC1CC(=O)N(c2ccc(Cl)c(Cl)c2)C1=O` (centres undefined), the growth in test [1] was 104%; in test [2], 106%; in test [3], 128%; in [4], 96.6%; in [5], 117%; in [6] it was 101%. Moreover, the figures for the growth in test [8], in test [9] and in test [10] were 99.9%, 93.9% and 127%, respectively.

Consider `CN(C)c1ncnc2c1cnn2C`, for which the growth in test [1] was 103%; in test [2], 98.9%; in test [3] it was 102%; in test [4], 95.8%; in [5], 103%; in test [6], 89.2%. Besides, the growth in [8] was 93.9%; in test [9], 99%; in test [10], 107%.
